Compound activity deposited in PubChem by National Center for Advancing Translational Sciences (NCATS).
AMA1 RON2 block: inhibitors of Plasmodium falciparum AMA1-RON2 interaction; AID 720542; 360,000 compounds, 0.2% hits; AlphaScreen AMA1-biotinylated RON2 peptide binding; Potency, µM (doses to about 58.2 µM), without a hit: at the top dose activity change, negative = inhibition, usual class: inhibitors;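 also: potency is read from the fitted curve at half-maximal effect; 0% = vehicle wells and -100% = peptide control; nearly all actives have a fitted effect of over 45% in size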
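AMA1 (3D7) with his tag at 25 nM final met compounds first, then biotinylated RON2 peptide at 25 nM; detection used donor plus acceptor beads, 10 µg/mL apiece, read by AlphaScreen after 30 min at room temperature.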
SARS PLpro yeast-1: SARS-CoV PLP inhibition in yeast | S. cerevisiae expressing SARS-CoV PLpro, growth rescue | AID 485353 | Potency, µM (top dose mostly 32.9 µM), for the others: at the highest dose activity, positive = growth rescue, most hits filed as activators | 330,000 compounds, 0.19% hits; calls by dose curve; also: potency is read from the fitted curve at half-maximal effect; 0% is about no effect; nearly all actives have a fitted effect of over 55% in size
AmpC inh no detg: blocks E. coli AmpC beta-lactamase in detergent-free assay | P00811 | AmpC nitrocefin hydrolysis, absorbance 480 nm, 0.0001% Triton | Potency, µM (series often up to 57.1 µM), inactives show at the top dose activity change, negative = inhibition, hits mostly inhibitors | 330,000 compounds, 0.52% hits | AID 485341;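 also: potency is read from the fitted curve at half-maximal effect; plate controls were no compound for no effect and no enzyme for full effect; nearly all actives have a fitted effect of over 20% in size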
Target sequence (P00811 whole entry, looked up): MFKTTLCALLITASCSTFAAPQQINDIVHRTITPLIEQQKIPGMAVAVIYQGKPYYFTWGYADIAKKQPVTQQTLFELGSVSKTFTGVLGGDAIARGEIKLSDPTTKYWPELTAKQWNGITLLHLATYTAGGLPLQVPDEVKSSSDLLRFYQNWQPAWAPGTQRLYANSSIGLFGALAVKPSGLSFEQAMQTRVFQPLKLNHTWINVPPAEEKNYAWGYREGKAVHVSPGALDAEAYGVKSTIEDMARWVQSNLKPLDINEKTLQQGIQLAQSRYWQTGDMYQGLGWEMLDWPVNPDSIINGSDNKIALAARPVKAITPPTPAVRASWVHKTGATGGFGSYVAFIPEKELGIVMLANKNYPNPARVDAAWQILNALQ
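AmpC (5.3 nM in the dispensed reagent) in 20 mM phosphate pH 7.0 with 0.01% (detergent screen) or 0.0001% Triton X-100 was preincubated with compounds for 15 min at room temperature. Nitrocefin was then added from an 800 uM solution, and hydrolysis was followed at 480 nm.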
Shiga inhibitor: blocks Shiga toxin action in Vero cells; Vero cells, Shiga toxin protein synthesis inhibition reporter; inhibition, % at 38.7 µM; 290,000 compounds, 9.2% hits; AID 2315; in the data active = inhibition mostly above about 28%, no sharp cut-off; inactive = mostly below about 43%; also: 0% is about no effect
AmpC inh detg: inhibitors of E. coli AmpC beta-lactamase with detergent. P00811. AmpC hydrolysis of nitrocefin, absorbance 480 nm, 0.01% Triton. Potency, µM (series often up to 114 µM), for the others: top-dose activity change, negative = inhibition, actives largely listed as inhibitors. 370,000 compounds, 0.041% hits;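 also: potency is read from the fitted curve at half-maximal effect; 0% = no-compound wells and -100% = no-enzyme wells; nearly all actives have a fitted effect of over 25% in size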
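20 mM phosphate pH 7.0 + 0.01% (detergent screen) or 0.0001% Triton X-100; 5.3 nM AmpC reagent; cpd preinc 15 min RT; nitrocefin (800 uM stock) to start; A480 q20 s × 4 min; Activity was normalised to no-enzyme and no-compound control wells.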
CHX counter: counter-screen for Shiga toxin inhibitors: cycloheximide protein synthesis inhibition; cell reporter, cycloheximide protein synthesis inhibition counterscreen; max response, %; 300,000 compounds, 12% hits; in the data active = max response mostly above about 13%, no sharp cut-off; inactive = mostly below about 14%; also: read at 38.3 µM for the half of the compounds with a filed dose; 0% is about no effect
SARS PLpro yeast-2: Validates SARS-CoV PLpro inhibitor hits in yeast; 1,000 compounds, 19% hits; calls only; shares compounds with SARS PLpro yeast-1; yeast expressing SARS-CoV PLpro, growth phenotype rescue; call rule not given here
An asterisk follows results filed as active; i = inactive; ? = inconclusive; . = no result shown; + = active, no number; [ ] = dose if it differs, or a comment. The sample as a whole holds a higher share of hits than the screen did. Unless noted, calls follow the shape of the dose curve; as a rule, active = well fitted curve in the direction sought with a large enough effect; inconclusive = small, poorly fitted or top-dose-only effect, or another doubt; inactive = no such curve, though single readings can be large; an effect the other way counts as inactive or inconclusive.

SMILES | AMA1 RON2 block | SARS PLpro yeast-1 | AmpC inh no detg | Shiga inhibitor | AmpC inh detg | CHX counter | SARS PLpro yeast-2
CCNC(=S)NNC(=O)c1ccccn1 | -39% | ? | -16% | 9 | ? | -2 | i
CCOC(=O)c1[nH]c(CSc2nnc(-c3ccc(OC)cc3)o2)c(C(=O)OCC)c1C | -7% | 3.2µM* | -11% | -6 | -8% | 12 | i
COc1cccc2cc(-c3nnc(-c4ccc(Cl)cc4)o3)c(=O)oc12 | . | . | . | . | 5% | . | .
O=C(N/N=C/c1ccc(Cl)c([N+](=O)[O-])c1)c1ccc2c(c1)OCCO2 | 19% | . | . | . | . | . | .
CCOc1ccc(N2C(=O)CC(SC(=NC)Nc3ccc4c(c3)OCO4)C2=O)cc1 (stereo not given) | -4% | ? | -6% | -16 | ? | 3 | ?
O=C(CN1C(=O)NC2(CCCC2)C1=O)N1CCN(S(=O)(=O)c2cccc(F)c2)CC1 | 16% | . | 0% | -27 | -4% | 1 | i
Oc1c(C(Nc2ccccn2)c2cccnc2)cc(Cl)c2cccnc12 (stereo not given) | ? | 2.5µM* | -25% | 17 | -4% | -2 | i
COc1ccccc1NC(=S)NNC(=O)c1cc(C)n(C)n1 | 148% | ? | -3% | 4 | ? | 7 | i
O=C(CNCCCO)Nc1cc(C(F)(F)F)cc(NC(=O)CNCCCO)c1Cl | 42% | ? | -8% | -9 | ? | 2 | i
NC(=S)N/N=C/c1ccccc1 | 45% | 2.5µM* | -11% | -13 | -2% | -5 | +
O=C(/C=C/c1ccc(F)cc1)NCCc1ccc2c(c1)OCCO2 | -16% | 4µM* | -23% | 4 | ? | 1 | i
CC(C)(C)N1C(=O)[C@H]2[C@@H](c3ccc(Br)cc3)N3C(=O)N(c4cccc(Br)c4)C(=O)[C@@]3(Cc3ccccc3)[C@H]2C1=O | 7% | -2% | 9% | 3 | -12% | 4 | .
C(=C\c1ccncc1)/c1ccncc1 | 0% | -1% | -10% | -1 | 1% | -2 | .
COc1cccc(/C=N/NC(=O)C(C)n2nc(C)c([N+](=O)[O-])c2C)c1O (stereo not given) | 64% | 11µM* | -45% | 31 | -17% | 35* | i
Cc1cc(C(=O)N/N=C/c2cc(Cl)cc([N+](=O)[O-])c2O)c2ccccc2n1 | ? | 2.2µM* | -34% | -11 | ? | 4 | i
Cc1oc2cc3oc(=O)c(CCC(=O)NC4CC4)c(C)c3cc2c1C | 9% | -2% | -13% | 1 | -13% | -4 | .
Cc1nn(S(=O)(=O)c2ccc(Cl)cc2)c(C)c1S(=O)(=O)N1CCOCC1 | -5% | 3% | -8% | -4 | -2% | -2 | .
COc1ccc(CNC(=S)NC2CCCC2)cc1 | 4% | ? | -8% | 2 | -8% | -3 | +
COc1ccc(C(NC(=O)c2cccnc2)c2cc(Cl)c3cccnc3c2O)cc1OC (stereo not given) | 34% | 2.2µM* | 44% | -10 | -2% | -2 | i
O=C(N/N=C/c1ccncc1)c1cccc([N+](=O)[O-])c1 | . | 33% | -13% | 17 | -2% | 6 | .
Cc1ccc(-n2c(C)cc(C)c(C#N)c2=O)cc1 | -7% | 20% | 191% | -7 | -4% | 0 | .
COc1ccc(CNC(=O)C[C@H]2C[C@H](C(=O)N3CCOCC3)[C@@]3(CCC4CCCC4)c4[nH]c5cc(CCC(=O)N(C)C)ccc5c4CCN3C2=O)cc1OC | -7% | ? | 226% | . | . | . | i
CC(=O)Oc1ccc(-c2cccc(C(=O)OCC(=O)Nc3ccccc3Oc3ccccc3)c2)cc1 | 0% | ? | -26% | -10 | -9% | 0 | +
COC(=O)/C(=N/Nc1ccccc1OC)N1CCCc2ccccc21 | -20% | 1% | -8% | 36 | 4% | 15 | .
O=C(CSc1nc2ccccc2n1Cc1ccccc1)N/N=C/c1ccccc1C(=O)O | 111% | 0% | -52% | 23 | 5% | -1 | .
SMILES | AMA1 RON2 block | SARS PLpro yeast-1 | AmpC inh no detg | Shiga inhibitor | AmpC inh detg | CHX counter | SARS PLpro yeast-2
Clc1ccccc1-c1nnc(COc2ccccc2)o1 | . | . | . | . | -3% | . | .
CCC(C)c1ccc(S(=O)(=O)Nc2cccnc2)cc1 (stereo not given) | -8% | -3% | 154% | -7 | -1% | -2 | .
COc1cc(C(=O)NC2CCN(Cc3nnnn3Cc3cccs3)CC2)cc(OC)c1OC | -14% | 4µM* | 64% | 14 | -6% | -2 | i
CCCCCN(C(=O)NC(=O)Nc1ccccc1C)S(=O)(=O)c1ccccc1 | -19% | ? | -11% | 13 | 0% | 7 | i
COc1cc(NC(=O)c2cccc([N+](=O)[O-])c2C)ccc1NC(=O)c1ccco1 | 20% | 2.8µM* | -40% | 72* | -11% | 19* | i
CS(=O)(=O)NCc1ccccc1Br | . | 1% | -22% | . | -2% | . | .
CCOC(=O)CC(/C(C)=N\O)c1ccccc1 (stereo not given) | 1% | -2% | -2% | -17 | ? | -7 | .
NC(=S)N/N=C\c1c2ccccc2cc2ccccc12 | 43% | 14µM* | -42% | 1 | -4% | 0 | i
O=C(Nc1ccccc1C(F)(F)F)c1noc2c1CCCC2 | . | . | . | . | 20% | . | .
COc1ccc(NC(=O)C(=O)NNC(=O)c2cccs2)c(OC)c1 | 78% | ? | -19% | 8 | 1% | -3 | i
NC(=O)C1CCN(C(=O)c2cc(Cl)c3c(c2)OCCO3)CC1 | 9% | 2.5µM* | -19% | . | . | . | i
CC(=O)N/C(=C\c1cccc([N+](=O)[O-])c1)C(=O)NC1CCCCC1 | 13% | ? | -16% | 61* | -8% | 49* | i
Cc1ccc(N2CC(C(=O)Nc3ccc(S(=O)(=O)NCC4CCCO4)cc3)CC2=O)cc1 (stereo not given) | -1% | 8% | 45% | -10 | 5% | 4 | .
Cc1ccsc1C(=O)N1CCC(N2CCC(C(=O)NCC3CCCO3)CC2)CC1 (stereo not given) | -2% | 0% | 61% | -29 | -4% | -2 | .
Cc1cc(/C=N/NC(N)=S)c(C)n1-c1ccc(Cl)cc1 | 28% | 11µM* | -42% | 14 | -1% | 15 | i
COc1ccccc1-n1c(=O)c2c3c(sc2n(Cc2ccccc2F)c1=O)CN(C(C)=O)CC3 | . | . | . | . | 7% | . | .
Nc1sccc1C(=O)NC1CC1 | 28% | . | . | . | . | . | .
COc1cccc(N=CC2=C(O)CC(C)(C)CC2=O)c1 | -4%[11.6 µM] | . | 3% | 24 | -11% | 13* | i
Cc1noc(C)c1C(=O)OCC(=O)Nc1cccc(S(=O)(=O)N(C)C)c1 | -1% | 4% | -50% | 17 | -12% | 13 | .
